Measurements: PubChem BioAssay (Tox21)
Results filed as inconclusive are left out. Entries that show only a call come without a potency. Calls of active or inactive are those of the source. Calls follow the shape of the dose curve; as a rule, active = well fitted activation curve with a large enough effect in the repeat runs; inconclusive = weak or mixed curves; inactive = flat fitted curve, though single readings scatter.
Potency is read from the fitted curve at half-maximal effect.

Assay: A CellTox Green Cytotoxicity Assay to monitor cytotoxicity in HepG2 cells - 16 hour (AID 1224876); also: nearly all actives have a fitted effect of over 45% in size
Details: CellTox Green fluorescence; series mostly up to 76.8 µM
Excerpt: National Center for Advancing Translational Sciences [NCATS]
NIH Chemical Genomics Center [NCGC]
U.S. Environmental Protection Agency [EPA]
National Institutes of Environmental Health Sciences [NIEHS]
National Toxicology Program [NTP]
Cell-based models are critical for drug discovery. Determining the natural cytotoxic effects resulting from test compounds is an essential research activity. A CellTox Green Cytotoxicity Assay to monitor cytotoxicity in real time of continues cell culture during 40 hours of the compound treatment was used to screen Tox21 10K library compounds in HepG2 cells. CellTox Green Cytotoxicity Assay is a nonlytic, homogeneous, biofluorescent method to measure cytotoxicity in cell culture after experimental manipulation. The assay system uses a proprietary asymmetric cyanine dye that is excluded from viable cells but preferentially stains the dead cell's DNA. […] Viable cells produce no appreciable increases in fluorescence. Therefore, the fluorescence signal produced by the binding interaction with dead cell DNA is proportional to cytotoxicity.
The mixture of HepG2 cell suspension and reagents were dispensed at 600cells/6 ul/well in 1536-well tissue culture treated black solid bottom plates using a Multidrop dispenser. After the assay plates were incubated at a 37 C/5% CO2 incubator for 5 hours, 23 nL of compounds dissolved in DMSO, positive and negative controls was transferred to the assay plate by a pintool work station. The plates were incubated at 37 C for 40 hours. The fluorescence intensity were measured at 0h, 8h, 16h, 24h, 32h and 40h time points using ViewLux plate reader during compound treatment.
For Nc1ncnc2c1ncn2[C@@H]1O[C@H](CO)[C@@H](O)[C@H]1O, the Potency was “inactive”.
For Cc1c(Cl)cccc1[N+](=O)[O-], the Potency was “inactive”.
In the case of CC(C)CCCCCOC(=O)CS, the Potency is reported as “inactive”.
For CC(C)Oc1ccccc1O, the Potency was “inactive”.
For Cc1ccc(NC(=O)c2ccc(CN3CCN(C)CC3)cc2)cc1Nc1nccc(-c2cccnc2)n1, the Potency was “inactive”.
For NC(=O)c1ccccc1C(N)=O, the Potency was 55.2 µM (active).
With O=C(OC1C[C@H]2CC[C@@H](C1)[N+]21CCCC1)C(O)(c1ccccc1)c1ccccc1 (stereo not given in full) the Potency was “inactive”.
For Cc1cc(SC2=C(O)C[C@@](CCc3ccc(N)cc3)(C(C)C)OC2=O)c(C(C)(C)C)cc1CO, the Potency was “inactive”.
For O=C1OC(=O)C2CC=CCC12 (stereo not given), the Potency was “inactive”.
In the case of C=C[Si](OCC)(OCC)OCC, the Potency is reported as “inactive”.
For O=C(O)c1cccnc1Nc1cccc(C(F)(F)F)c1, the Potency was “inactive”.
For Cc1ccc2ccccc2c1[N+](=O)[O-], the Potency was “inactive”.
In the case of C=CC(C)CCC=C(C)C (stereo not given), the Potency is reported as “inactive”.
With COc1ccc(/C=C/c2cc(OC)cc(=O)o2)cc1 the Potency was “inactive”.
With O=C(Cl)c1cc(Cl)cc(Cl)c1 the Potency was “inactive”.
For CCc1ccc2c(c1)C(=O)c1ccccc1C2=O, the Potency was “inactive”.
For CCCCCCCCOCCCN, the Potency was “inactive”.
With C=CC(=O)NC(C)(C)C the Potency was “inactive”.
In the case of O=C(O)CCc1nc2ccccc2[nH]1, the Potency is reported as “inactive”.
In the case of N#CCCCC(C#N)CCC#N (stereo not given), the Potency is reported as “inactive”.
In the case of OCCCO, the Potency is reported as “inactive”.
For NC(=O)c1cc[n+](CC2=C(C(=O)[O-])N3C(=O)[C@@H](NC(=O)Cc4cccs4)[C@H]3SC2)cc1, the Potency was “inactive”.
In the case of Oc1ccc(CCNCCCCCCNCCc2ccccc2)cc1O, the Potency is reported as “inactive”.
For COc1ccc(C(=O)c2ccc(C)cc2)c(O)c1, the Potency was “inactive”.
With O=C(O)c1ccc2c(c1)nc(C(=O)NC1CCN(C3CC3)CC1)n2Cc1cc(-c2ccc(Cl)s2)on1 the cytotoxicity increase was -9.11% [at 15.8 µM] (inactive).
In the case of CCCCC(CC)COCCC#N (stereo not given), the Potency is reported as “inactive”.
In the case of COc1ccc(/C=C/S(=O)(=O)NC(=O)c2ccc(C)cc2Cl)cc1, the Potency is reported as “inactive”.
With CCCCCCCCCCCCCCCCC(=O)O the Potency was “inactive”.
In the case of O=Cc1ccc([N+](=O)[O-])cc1, the Potency is reported as “inactive”.
With CC(CCl)OC(C)CCl (stereo not given) the Potency was “inactive”.
In the case of CCOC(=O)CC(O)(CC(=O)OCC)C(=O)OCC, the Potency is reported as “inactive”.
With CCC(CC)C(=O)O the Potency was “inactive”.
In the case of C[C@]12CCC(=O)C=C1[C@@H]1C[C@@H]1[C@H]1[C@@H]3[C@@H]4C[C@@H]4[C@@]4(CCC(=O)O4)[C@@]3(C)CC[C@@H]12, the Potency is reported as “inactive”.
For CO[C@@H]1COCC[C@@H]1N[C@@H]1CC[C@@](C(=O)N2CCc3ncc(C(F)(F)F)cc3C2)(C(C)C)C1, the Potency was “inactive”.
In the case of Cc1cc(C)c(C)c(O)c1, the Potency is reported as “inactive”.
In the case of Nc1cccc2c(=O)[nH][nH]c(=O)c12, the Potency is reported as “inactive”.
In the case of CCCCCC1CCC(=O)O1 (stereo not given), the Potency is reported as “inactive”.
For CCOC(C)OCC, the Potency was “inactive”.
With C/C=C1\[C@H]2C=C(C)C[C@]1(N)c1ccc(=O)[nH]c1C2 the Potency was “inactive”.
In the case of CC(C)Cc1nccs1, the Potency is reported as “inactive”.
